Data reported in PubChem BioAssay AID493166 (National Center for Advancing Translational Sciences (NCATS), 2011).
A number with no mark means an inactive call. Calls of active or inactive are those of the source. Calls follow the shape of the dose curve; as a rule, active = well fitted curve in the direction sought with a large enough effect; inactive = no such curve, though single readings can be large or run the other way.

Experiment: Retest of LOPAC molecules that induce DNA re-replication in MCF 10A normal breast cells.
Conditions: MCF 10A DNA re-replication, Hoechst nuclear intensity, 48 h; series mostly up to 45.1 µM; activity change, positive = re-replication: at the top concentration
From the text: NIH Molecular Libraries Probe Production Network [MLPCN] NIH Chemical Genomics Center [NCGC] MLPCN Grant: Fast Track K99 CA136555 Assay Provider: Melvin DePamphilis, NICHD, NIH Assay Overview Eukaryotic cells normally restrict genome duplication to once per cell division. When this process is aberrant, DNA re-replication occurs when cells reinitiate DNA replication before the first round of replication is complete. DNA re-replication induces the DNA damage response, arrests cell proliferation, and triggers apoptosis. The cell cycle components cyclin A, Cdt-1, Cdc6 and geminin are critical regulators of this process and their misregulation results in DNA re-replication in normal and cancer cells. To identify compounds that induce re-replication in normal cells, an image-based assay was used to measure DNA content of nuclei, as detected by the fluorescent DNA binding dye, Hoechst. Cell nuclei were imaged by a fluorescence scanning plate imager and compounds that induce DNA re-replication were identified by the increase of nuclei with elevated fluorescence intensity.
Assay Protocol Summary For screening, 250 cells in 5 uL/well were dispensed into black clear 1536-well plates (Aurora) using a solenoid-based dispenser. Following transfer of 23 nL compound or DMSO vehicle by a pin tool, the plates were incubated 48 hr at 37 C and 5% CO2. After addition of 1 uL/well Hoescht stain, the plates were incubated 40 min at 37 C, 5% CO2 and total intensity of fluorescent objects (nuclei) were enumerated by an Acumen Explorer Ex3 (TTP LabTech) fluorescence scanning plate imager (405 nm excitation, 500-530 nm emission). Keywords: NIH Roadmap, MLPCN, MLI, MLSMR, qHTS, NCGC, DNA replication, cancer

Structure (SMILES) | activity change, positive = re-replication | Potency
C[C@@H](Oc1ccc(Oc2cnc3ccc(Cl)cc3n2)cc1)C(=O)O | -68.4% | –
O=c1cc(-c2ccccc2)[nH]c2nc(Cl)ccc12 | – | 5.34 µM (active)
CCCCCCN(CCCCCC)C(=O)Cc1c(-c2ccc(F)cc2)[nH]c2ccccc12 | 29.6% | –
COc1cc2c(cc1O)CC[C@@H]1[C@@H]2CC[C@]2(C)[C@@H](O)CC[C@@H]12 | – | 4.76 µM (active)
CC(=O)O[C@H]1C(=O)[C@@]2(C)C([C@H](OC(=O)c3ccccc3)[C@]3(O)C[C@H](OC(=O)[C@H](O)[C@@H](NC(=O)c4ccccc4)c4ccccc4)C(C)=C1C3(C)C)[C@]1(OC(C)=O)CO[C@@H]1C[C@@H]2O (stereo not given in full) | – | 0.0534 µM (active)
